Pf growth 96h: P. falciparum growth inhibition at 96 hours; P. falciparum luciferase reporter growth, 96 h; Potency, µM (doses to about 28.7 µM), inactives show at the top dose activity change, negative = inhibition, actives largely listed as inhibitors; actives 6.9% (n = 320,000); further: potency means the concentration at half of the fitted maximal effect; on the % scale 0 is the no-effect control and ±100 the full control effect
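Readout is luminescence from an integrated firefly luciferase in P. falciparum. Red cells, 2% hematocrit and 0.05% parasitemia final, were cultured with compound through two parasite generations (96 hours) at 37 C, 5% CO2.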
Pf growth 48h: P. falciparum growth inhibition at 48 hours (one generation). P. falciparum luciferase growth in erythrocytes, 48 h. Potency, µM (titrated, usually from 28.7 µM), inactives show at the top dose activity change, negative = inhibition, usual class: inhibitors. actives 5.9% (n = 310,000). AID 504832; further: potency means the concentration at half of the fitted maximal effect; on the % scale 0 is the no-effect control and ±100 the full control effect
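Parasite viability was followed by luminescence of a genomically integrated firefly luciferase. Cultures held 0.1% parasitemia at 2% hematocrit (final), incubated under 5% CO2 at 37 C.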
Shiga inhibitor: inhibitors of Shiga toxin in Vero cells | actives 9.2% (n = 290,000) | AID 2315 | inhibition, % at 38.7 µM | Vero cells, Shiga toxin protein synthesis inhibition reporter; in the data active means inhibition mostly above about 28%, no sharp cut-off; inactive means mostly below about 43%; further: 0% is about no effect
Cycloheximide cs: counter-screen for Shiga toxin inhibitors: cycloheximide protein synthesis inhibition; cell reporter, cycloheximide protein synthesis inhibition counterscreen; max response, %; actives 12% (n = 300,000); AID 2314; in the data active means max response mostly above about 13%, no sharp cut-off; inactive means mostly below about 14%; further: read at 38.3 µM for the half of the compounds with a filed dose; 0% is about no effect
HCMV antiviral: inhibitors of human cytomegalovirus | AID 1259415 | actives 4.5% (n = 410,000) | activity change, negative = inhibition, % at 57.5 µM | HFF cells, HCMV-luciferase reporter, 72 h; stronger effect = lower value; in the data active means activity change below about -60%; inconclusive means no clear call, values can overlap the other calls; inactive means above about -39%; further: on the % scale 0 is the no-effect control and ±100 the full control effect
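Inhibition of viral replication was scored as loss of reporter luminescence in HFFs infected with HCMV-luciferase (MOI 1 PFU/cell) for 72 h; compounds tested at 2 doses, normalized to buffer and Salinomycin controls.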
* marks the source's active call; other numbers are inactive results; i = inactive; ? = inconclusive; / = no result given; + = active, no number; [ ] = remark or other dose. Rows were chosen to be rich in hits. Some 20% of all compounds tested hit in one or more screens of this group. Unless noted, the call rests on the fitted dose curve; in most records, active means well fitted inhibition curve with a large enough effect; inconclusive means small, poorly fitted or top-dose-only effect, or another doubt; inactive means no such curve, though single readings can be large or run the other way.

SMILES	Pf growth 96h	Pf growth 48h	Shiga inhibitor	Cycloheximide cs	HCMV antiviral
CSCC(=O)NC1CCCc2c1cnn2-c1ccc(C)c(C)c1 (stereo unspecified)	?	-2%	58*	14	-22
CN(C)/C=C/C(=O)/C=C/c1ccc(Cl)cc1	34%	28%	87*	45*	-20
CC(=O)Cc1cc(O)c2ccccc2c1OC(=O)c1ccccc1	10%	13µM*	20	-2	-73*
Cc1cc(O)cc(C)c1NS(=O)(=O)c1ccc2ccccc2c1	?	7%	3	-9	-83*
CC(C)(CO)NCC#Cc1ccccc1	-2%	1%	-8	-3	-29
Cc1ccc(C2=NN=C(NC(=O)CSc3nc(C)cc(C)n3)SC2)cc1	-5%	?	-11	-7	31
COc1ccc(NC(=O)CN(C)C(=O)c2cc(-c3ccc(OC)cc3)nc3ccccc23)cc1	?	9.3µM*	/	/	-12
COc1cc(C(=O)Nc2ccccc2C2COC(=O)C2=N)cc(OC)c1OC (stereo unspecified)	0%	0%	8	0	27
CCOCC(=O)Nc1nc2ccc(C)cc2s1	5%	i	85*	43*	67
Cc1cc(C)c(NS(=O)(=O)c2ccccc2)c(C)c1NS(=O)(=O)c1ccccc1	/	/	/	/	-72*
Cc1sc2ncnc(N3CCC(C(=O)Nc4ccccc4C(C)(C)C)CC3)c2c1C	?	12µM*	/	/	-36
COc1ccc(/C=C(/C#N)C(=O)NC2CCCCC2)cc1Br	?	?	21	-4	-37
Cc1nc2cccnc2n1-c1cccc(C(=O)NCc2cccc(Cl)c2)c1	/	/	/	/	+
COc1cc2nc(SCC(=O)Nc3c(C)cc(C)cc3C)n3nc(CCn4c(C)nc5ccccc54)nc3c2cc1OC	/	/	/	/	-21
O=c1c2ccccc2nc(-c2ccc(Cl)cc2)n1CCCOc1ccccc1F	/	/	/	/	34
O=C(C1=C[C@H](c2ccccc2)C[C@H](OCc2ccc(CO)cc2)O1)N1CCN(Cc2ccccc2)CC1	?	?	-4	-1	?
O=C(Nc1c(C(=O)Nc2cccc3ccccc23)cnn1-c1ccccc1)c1ccco1	?	?	13	3	-25
O=S(=O)(c1ccc2c(c1)OCCO2)N1CCN(S(=O)(=O)c2ccc3c(c2)OCCO3)CC1	?	?	-4	-6	/
FC(F)(F)c1ccccc1-n1c(-c2ccco2)n[nH]c1=S	10%	113%	30*	21*	?
Cc1cccc(OCCCC(=O)NCCc2ccccc2)c1	-10%	-3%	24	-2	11
COc1cccc(C(=O)Nc2cc(C(=O)NCCc3ccccc3)ccc2Cl)c1	/	28%	34	20*	-16
Cc1ccc(C(=O)Nc2ccc(Cl)cn2)cc1	8%	164%	55*	34*	50
C/C(CC(=O)Nc1ccc(F)cc1)=N\NC(=O)c1ccccn1	-9%	217%	24	18	?
Cc1ccccc1C(=O)NCC(=O)c1ccccc1	/	/	/	/	119
COCCCNCC(=O)Nc1ccc(OC(F)(F)F)cc1	?	4%	-5	-2	29
SMILES	Pf growth 96h	Pf growth 48h	Shiga inhibitor	Cycloheximide cs	HCMV antiviral
Cc1cccc(C)c1NC(=O)C(c1ccc(C#N)cc1)n1c(=O)c(-c2cc3ccccc3[nH]2)nc2ccccc21 (stereo unspecified)	/	/	/	/	8
COc1cccc(NC(=O)c2cc(-c3ccccn3)nc3ccccc23)c1	?	?	/	/	0
COc1ccc(C(=O)NC(=S)NNC(=O)c2cccc(C)c2)cc1	/	/	/	/	-23
O=C(NNc1ccc([N+](=O)[O-])cc1)c1ccccc1Cl	0%	35%	5	6	-86*
O=C(NC(c1ccc(Cl)cc1)c1c(O)ccc2ccccc12)c1ccccc1 (stereo unspecified)	38%	12µM*	-4	33*	-101*
COC(=O)CCCC(=O)N1CCCC(C(=O)c2ccc(OC)cc2C)C1 (stereo unspecified)	15µM*	4%	9	5	-17
O=C(Nc1cnccn1)Nc1ccc(Cl)cc1Cl	42%	21%	76*	29*	?
NC(=O)c1sc2nc(-c3ccccc3)c3c(c2c1N)CCCC3	2%	33%	-10	-4	-61*

Assay outcomes deposited in PubChem by National Center for Advancing Translational Sciences (NCATS).
